Experiments:
Settings in all cases: concentration: 1 μM, replicates: in singlicate; n = 1
AAK1 = test system: AAK1
ABL1-nonphosphorylated = test system: ABL1-nonphosphorylated
ABL1-phosphorylated = test system: ABL1-phosphorylated
ABL2 = test system: ABL2
ACVR1B = test system: ACVR1B
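Note: KINOMEscan kinase panel screen.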

Row | Structure (SMILES) | %Inh (AAK1) [%] | %Inh (ABL1-nonphosphorylated) [%] | %Inh (ABL1-phosphorylated) [%] | %Inh (ABL2) [%] | %Inh (ACVR1B) [%]
1 | CCCCc1nn2ncccc2c1-c1ccnc(NC2CC2)n1 [GW684374] | 14 | 0 | 0 | 0 | 0
2 | COc1ccc(-c2coc3ccc(-c4nnc(C)o4)cc23)cc1 | 0 | 32 | 7 | 0 | 12
3 | Cl.Cl.Cl.N#Cc1ccc(CCNc2nccc(-c3cccc(CN4CCNCC4)c3)n2)cc1 [GSK2137462] | 14 | 10 | 0 | 9 | 0
4 | CCn1c(-c2ccccc2)nc2cnccc21 [SB-733416] | 0 | 0 | 13 | 5 | 0
5 | CSc1ccc(-c2nc3n(c2-c2ccncc2)CCC3)cc1 [SKF-105561] | 0 | 16 | 0 | 12 | 4
6 | Nc1ncnc2occ(-c3ccc4c(c3)CCN4C(=O)Cc3cc(F)ccc3F)c12 [GSK2645446] | 53 | 27 | 3 | 13 | 0
7 | Cc1nccc(-c2c(-c3ccc(F)cc3)ncn2CCCN2CCOCC2)n1.Cl [SB-282975] | 0 | 26 | 0 | 22 | 36
8 | Cc1ccc(NC(=O)c2ccc(Cl)cc2)cc1-c1ccc(C(=O)Nc2ccncc2)cc1 [GSK1398467] | 8 | 0 | 0 | 20 | 0
9 | CNc1cc(-c2ccc3c(N)n[nH]c3c2)nc(N)n1 [GSK2224810] | 64 | 0 | 0 | 0 | 21
10 | CS(=O)(=O)CCNCc1nc(-c2ccc3ncnc(Nc4ccc5c(cnn5Cc5ccccc5)c4)c3c2)cs1.Cl.Cl [GW569716] | 0 | 68 | 0 | 13 | 0
11 | Cn1cncc1-c1cc2c(Nc3ccc(OCc4ccccc4)cc3)ncnc2cn1 [GW281179] | 20 | 0 | 0 | 12 | 0
12 | CC(C)c1cc(-c2ccc3c(N)n[nH]c3c2)nc(N)n1 [GSK2250882] | 53 | 0 | 0 | 13 | 0
13 | COc1ccc2cc(-c3nc(-c4ccccc4C(C)C)[nH]c3-c3ccncc3)ccc2c1 [SB-660566] | 20 | 0 | 3 | 8 | 74
14 | Cc1c(Cn2c(C)c(C)n3c(=O)cc(N4CCOCC4)nc23)cccc1C(F)(F)F [GSK2328680] | 0 | 0 | 0 | 11 | 20
15 | CC(=O)c1c(C)c2cnc(Nc3ccn(C)n3)nc2n(C2CCCC2)c1=O | 0 | 0 | 0 | 0 | 2
16 | COc1ccc(CSc2nnc(-c3ccc4c(c3)CCO4)o2)cc1 | 8 | 28 | 0 | 8 | 0
17 | O=C1NC(=O)C(c2ccc(Cl)cc2)=C1Nc1ccc(O)cc1 [SB-340867] | 3 | 28 | 0 | 0 | 0
18 | COc1ccc(Nc2nccc(NCCNC(=O)Nc3cc(C)ccc3C)n2)cc1 [GSK1379899] | 0 | 0 | 0 | 5 | 0
19 | COc1ccc(Nc2nccc(N3CCC(NC(=O)C(C)c4ccc(Cl)cc4)CC3)n2)cc1 (stereo not shown) [GSK1379812] | 23 | 4 | 0 | 28 | 0
20 | Cc1ccc(-c2nc(Nc3ccncc3)c3ccccc3n2)s1 [GSK189015] | 12 | 0 | 0 | 21 | 0
21 | O=c1cc(N2CCOCC2)nc2n(Cc3cccc(Cl)c3Cl)c3ccccc3n12 [GSK2299009] | 31 | 0 | 0 | 16 | 0
22 | COc1cccc(NC(=O)Nc2ccc(C)c(-c3ccc(C(=O)Nc4ccncc4)cc3)c2)c1 [GSK1398474] | 0 | 4 | 0 | 21 | 0
23 | COC(=O)C(NC(=O)NC1CCN(c2ccnc(Nc3ccc(F)cc3)n2)C1)c1ccccc1 (stereo not shown) [GSK1379712] | 5 | 0 | 0 | 0 | 0
24 | COc1ccc(Nc2nccc(-c3ccc(NC(=O)c4cc5cc(F)ccc5[nH]4)cc3)n2)cc1 [GSK1229496] | 65 | 0 | 0 | 0 | 23
25 | COc1ccc(CSc2nnc(-c3ccc4ncsc4c3)o2)cc1C(F)(F)F | 9 | 13 | 8 | 2 | 9
26 | COc1ccc(Nc2nccc(N3CCC(NC(=O)C(C)c4ccc(Cl)cc4)C3)n2)cc1 (stereo not shown) [GSK1379735] | 14 | 0 | 0 | 18 | 19
27 | CC[C@@H]1CO[C@H](C(=O)Nc2ccccc2)CN1c1cc(-c2ccc3c(N)n[nH]c3c2)nc(NC)n1 [GSK2376236] | 19 | 0 | 0 | 0 | 0
28 | CC(=O)c1c(C)c2cnc(Nc3ccc(N4CCNCC4)cn3)nc2n(C2CCCC2)c1=O | 0 | 28 | 0 | 0 | 0
29 | CCc1ccc(-c2ccc3c(c2)-c2n[nH]cc2S(=O)(=O)N3C)cc1 | 15 | 26 | 0 | 0 | 0
